Results: PubChem BioAssay (NCI)
The panel holds about 83,000 compounds, 20% with a hit somewhere; the sample as a whole holds those more often.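 Negative percent growth values reflect cell death: -40 means 40% of the cells present at the start died, and -100 means all died.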 The source made the active and inactive calls. The calls were made as follows: active = growth percent below 10; inactive = the rest.

System: NCI-H226 lung
Assay: NCI-60 one-dose screen, 48 h (100 = growth as untreated, 0 = no growth, -100 = all killed)
Conditions: 10 µM

| SMILES | growth |
| --- | --- |
| CN(C)c1nc2c([nH]1)c(=O)n(C)c(=O)n2C | 81.2% (inactive) |
| N#Cc1ccc(OC(=O)Nc2ccc(Cl)c(Cl)c2)cc1 | 63.7% (inactive) |
| CCOC(=O)CSc1c([N+](=O)[O-])ncn1C | 105% (inactive) |
| Cc1cc(=O)n(-c2ccc(F)cc2)[nH]1 | 98.3% (inactive) |
| c1ccc2c(c1)Sc1ccccc1S2 | 95.9% (inactive) |
| Nc1ncnc2c1nc(N)n2C1OC(CO)C(O)C1O (stereo not given) | -75.4% (active) |
| C=CCOC(=O)C(=O)OCC=C | 99.7% (inactive) |
| O=[N+]([O-])c1cccc2nsnc12 | 93.9% (inactive) |
| CCOC(=O)c1cc2cccc(OC)c2oc1=O | 106% (inactive) |
| CSC(=N\N=C\c1ccc(N(C)C)cc1)/N=C/N(C)C | 90% (inactive) |
| O=C(O)CCCc1ccccc1 | 108% (inactive) |
| COc1cc([C@@H]2c3cc4c(cc3[C@H](O)[C@H]3COC(=O)[C@H]23)OCO4)cc(OC)c1OC | -9.84% (active) |
| CCC(C)(O)c1ccc(C)cc1 (stereo not given) | 103% (inactive) |
| O=C1C=CC(=O)N1c1ccc(I)cc1Cl | 108% (inactive) |
| O=C(O)CCC(NC(=O)OCc1ccccc1)C(=O)O (stereo not given) | 98.8% (inactive) |
| CC12CC3CC1C(C(=O)O2)C3C(=O)O (stereo not given) | 105% (inactive) |
| CCc1nc(N)nc(N)c1-c1ccc(Cl)cc1 | 65.7% (inactive) |
| Cc1cc(OCCO)cc(C)c1Cl | 108% (inactive) |
| Cc1nc2ccccc2c2nnc(SCC(=O)N(Cc3ccccc3)c3ccccc3)n12 | 94% (inactive) |
| CC(C)(O)C#CC#CC(C)(C)O | 79.4% (inactive) |
